{
  "source": "PubChem BioAssay AID1053124",
  "about": "(Broad Institute, 2014)",
  "note": "Results with a measured potency or affinity are listed apart. The source made the active and inactive calls.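 The calls were made as follows: active = cell killing whose fitted half-effect concentration is at most twice the top valid dose tested; inconclusive = flat curve with 30 to 70% killing, or a poor fit; inactive = effect in the rising direction, plus the rest.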",
  "data": [
    {"assay": "A549 cell cytotoxicity, dose response, cytotoxicity control, ATP luminescence, cherry-pick, set 2 (AID 1053124);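 also: 0% = neutral control wells and -100% = mitoxantrone 10 µM positive control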", "conditions": "A549 viability, ATP luminescence (CellTiter-Glo), 72 h; series mostly up to 26 µM; activity change, negative = cytotoxicity: at the top concentration", "values": [
      {"smiles": "Cc1c(O)ccc2cc(S(=O)(=O)c3ccccc3)c(=O)oc12", "activity change, negative = cytotoxicity": "-11.6% (inactive)"},
      {"smiles": "Cc1cccn2c(=O)c3cc(C(=O)NC(C)c4ccccc4)c(=N)n(CCCn4ccnc4)c3nc12", "note": "(stereo unspecified)", "activity change, negative = cytotoxicity": "-9.79% (inactive)"},
      {"smiles": "O=C(CCCn1c(=O)c2sccc2n(Cc2cc(=O)n3ccccc3n2)c1=O)NCc1ccco1", "activity change, negative = cytotoxicity": "5.85% (inactive)"},
      {"smiles": "COc1ccccc1C1C2=C(CC(C)(C)CC2=O)N(CC(=O)O)C2=C1C(=O)CC(C)(C)C2", "activity change, negative = cytotoxicity": "-3.25% (inactive)"},
      {"smiles": "O=C(O)c1[nH]c2ccccc2c1C(c1cc(Br)ccc1O)c1c(C(=O)O)[nH]c2ccccc12", "activity change, negative = cytotoxicity": "2.61% (inactive)"},
      {"smiles": "CCOC(=O)c1cc2c(=O)n3ccccc3nc2n(CCCOC)c1=NC(=O)c1ccncc1", "activity change, negative = cytotoxicity": "-2.23% (inactive)"},
      {"smiles": "CNNC(=S)NC1CC2CC1C1C=CCC21", "note": "(stereo unspecified)", "activity change, negative = cytotoxicity": "-2.33% (inactive)"},
      {"smiles": "COC(=O)C1=CN(Cc2ccc(OC)c(OC)c2)C=C(C(=O)OC)C1c1cccc(F)c1", "activity change, negative = cytotoxicity": "-8.27% (inactive)"},
      {"smiles": "Cc1cccn2c(=O)c3cc(C(N)=S)c(=N)n(CCCOC(C)C)c3nc12", "activity change, negative = cytotoxicity": "2.84% (inactive)"},
      {"smiles": "CCN1C=C(C(=O)OC)C(c2cccc(OC)c2OC)C(C(=O)OC)=C1", "activity change, negative = cytotoxicity": "-4.62% (inactive)"},
      {"smiles": "Cc1ccc(C(=O)OCC(=O)Nc2c(C)nn(-c3ccccc3)c2C)c(O)c1", "activity change, negative = cytotoxicity": "-3.16% (inactive)"},
      {"smiles": "CCc1cccc(C)c1NC(=S)NCc1ccc2c(c1)cc(C)n2C", "activity change, negative = cytotoxicity": "2.91% (inactive)"},
      {"smiles": "CCOc1ccc(S(=O)(=O)Nc2ccc(C(=O)N(CC)CC(=O)NCc3cccs3)cc2)cc1", "activity change, negative = cytotoxicity": "5.76% (inactive)"},
      {"smiles": "CCN(CC)CCN1C2=C(C(=O)CC(C)(C)C2)C(c2cccc(F)c2)C2=C1CC(C)(C)CC2=O", "activity change, negative = cytotoxicity": "-12.3% (inactive)"},
      {"smiles": "N#Cc1c2ccc(OCC(N)=O)cc2n2ccccc12", "activity change, negative = cytotoxicity": "-14.9% (inactive)"},
      {"smiles": "O=c1oc2c(CN3CCCCC3)c(O)ccc2cc1-c1nc2ccccc2[nH]1", "activity change, negative = cytotoxicity": "-7.2% (inactive)"}
    ]}
  ]
}
